Test results from PubChem BioAssay (NCI).
This is part of a sample that, as a whole, favours compounds with a hit. Of some 79,000 tested, about 15% had one in any assay. Cut-off read from the data, not from the text of the source: active = growth inhibition above about 70%; inactive = the rest.

Legend:
[1] = NCI Yeast Anticancer Drug Screen. Data for the rad50 strain (AID 155);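 note: 0% = growth of vehicle-only cultures of the same strain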; details: S. cerevisiae rad50 strain growth inhibition; at 50.0 µM; active compounds read high
Method in brief: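 Compounds were tested on a yeast strain with an engineered DNA damage repair alteration; the reported value is growth inhibition normalised to vehicle treatment.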

[2] = NCI Yeast Anticancer Drug Screen. Data for the mec2-1 strain (AID 157); details: S. cerevisiae mec2-1 strain, at 50.0 µM, active compounds read high
Method in brief: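 Vehicle-treated cultures served as reference for growth inhibition of compound-exposed mec2-1 yeast.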

[3] = NCI Yeast Anticancer Drug Screen. Data for the sgs1 mgt1 strain (AID 161);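 note: 0% = growth of cultures given vehicle only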; details: S. cerevisiae sgs1 mgt1 strain, at 50.0 µM, active compounds read high
Method in brief: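 Mutant yeast exposed to compound; growth scored against vehicle-only wells.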

[4] = NCI Yeast Anticancer Drug Screen. Data for the cln2 rad14 strain (AID 165);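 note: 0% = growth equal to vehicle treated cultures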; details: S. cerevisiae cln2 rad14 strain, at 50.0 µM, active compounds read high
Method in brief: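 Each compound was tested on cln2 rad14 yeast. Inhibition of growth was calculated against vehicle-exposed controls.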

[5] = NCI Yeast Anticancer Drug Screen. Data for the bub3 strain (AID 167); details: S. cerevisiae bub3 mutant strain, at 50.0 µM, active compounds read high
Method in brief: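 Growth of a checkpoint-deficient yeast mutant is measured after compound exposure. Values represent inhibition relative to vehicle.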

[6] = NCI Yeast Anticancer Drug Screen. Data for the mlh1 rad18 strain (AID 175); details: S. cerevisiae mlh1 rad18 strain growth inhibition; at 50.0 µM; active compounds read high
Method in brief: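 Vehicle-treated cultures served as the reference for growth inhibition in a yeast strain carrying DNA damage repair alterations exposed to each compound.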

Measured: growth inhibition

Cc1cccc(C(C)(O)c2cnc(C)n2Cc2ccccc2)c1 (stereo not given)
inactive: [1] 5.1% | [2] 14.2% | [3] 10.8% | [4] 18.8% | [5] 9.35% | [6] 15.2%

O=C(c1ccccc1)C(c1ccccc1)(c1ccccc1)c1ccccc1
inactive: [1] -4.1% | [2] 6.2% | [3] -17.3% | [4] -30% | [5] -10.2% | [6] 24.1%

NC(=O)N1CCCC1
inactive: [1] -1.65% | [2] 13.1% | [3] -3.7% | [4] 7.7% | [5] 9.45% | [6] 2.15%

Cc1cc(C)c(Br)cc1C
inactive: [1] 4.9% | [2] 15% | [3] 5.8% | [4] 3.4% | [5] 3% | [6] -5.35%

COC1(OC)CC2C(=O)N(Cc3ccccc3)C1C=C2S(=O)(=O)c1ccccc1 (stereo not given)
inactive: [1] 2.5% | [2] 9.65% | [3] -18.2% | [4] -47.5% | [5] 1.55% | [6] 8.25%

CC(C)(C)c1ccc(N)cc1
inactive: [1] -37.7% | [2] -29.8% | [3] -10.9% | [4] -3.45% | [5] -2.65% | [6] -13.5%

CCOC(=O)C[C@@]1(C)C(=O)O[C@H](c2ccccc2)N1C(=O)c1ccccc1
inactive: [1] 13.2% | [2] 6.4% | [3] 14.2% | [4] 29.9% | [5] 11.8% | [6] 15.1%

c1ccc2c(c1)C1CCCCCC21N1CCOCC1 (stereo not given)
inactive: [1] 18% | [2] 1.05% | [3] -14.4% | [4] -5.45% | [5] -30.4% | [6] 7.6%

C[n+]1nnn(/N=C\c2ccccc2)c1N
inactive: [1] -3.55% | [2] 11.8% | [3] 10.1% | [4] -0.95% | [5] 8.75% | [6] 11.6%

O=S(=O)(O)c1cc(N=Nc2cc(S(=O)(=O)O)c3ccccc3c2O)ccc1/C=C/c1ccc(N=Nc2cc(S(=O)(=O)O)c3ccccc3c2O)cc1S(=O)(=O)O
inactive: [1] 34% | [2] 36% | [3] 17.6% | [4] 13.7% | [5] 45.9% | [6] 42.6%

Oc1ccc2ccc3[nH]cnc3c2c1
inactive: [1] -22.5% | [2] -25.4% | [3] -9% | [4] 2.1% | [5] -8.9% | [6] 0.15%

COC(=O)c1ccc(OC(=O)Nc2ccc(Br)cc2)cc1
inactive: [1] 11.3% | [2] 26.4% | [3] 27% | [4] -4.2% | [5] 37.2% | [6] 19.9%

O=c1cc(-c2cccs2)ss1
inactive: [1] 18.4% | [2] 5.25% | [3] -0.65% | [4] -34.6% | [5] 13.8% | [6] 25%

CCCCc1c2c(nc3c1CCCC3=O)CCCC2
inactive: [1] 8.7% | [2] 8.45% | [3] 27.4% | [4] 15.8% | [5] 37.9% | [6] -0.8%

CCCCNC(=O)OCCN=c1c2ccccc2ccc2ccccc12
inactive: [1] -25.6% | [2] -31.4% | [3] -9.95% | [4] 2.8% | [5] -1.3% | [6] -15.4%

C=CCCC(C)N(C(=O)OC(C)(C)C)S(=O)(=O)c1ccc(C)cc1 (stereo not given)
inactive: [1] 16.6% | [2] -13.2% | [3] 4.85% | [4] -9.3% | [5] -4% | [6] 0.45%

O=C1CC(c2ccccc2)=NN1c1ccccc1
inactive: [1] -8.3% | [2] -25.4% | [3] -5.55% | [4] 9.5% | [5] -23.8% | [6] 18.6%

CCCCN1C[C@H](OC(=O)CCC)[C@@H](OC(=O)CCC)[C@H](OC(=O)CCC)[C@H]1COC(=O)CCC
inactive: [1] -18.4% | [2] -15.7% | [3] -11% | [4] -5.3% | [5] -23.9% | [6] -15.7%

CC1(C)C2CC=C(CCO)C1C2 (stereo not given)
inactive: [1] -2.85% | [2] -5.8% | [3] 2.05% | [4] -20.6% | [5] 0.05% | [6] -21.4%

N=C(N)SCCC(=O)CCSC(=N)N
inactive: [1] 27.9% | [2] 18.6% | [3] 33.6% | [4] 32.2% | [5] 15.6% | [6] -2.75%

Cc1c[nH]c(=O)n(CC(=O)C2(O)CCC3C4CCC5=CC(=O)CCC5(C)C4CCC32C)c1=O (stereo not given)
inactive: [1] 5.25% | [2] -4.45% | [3] -10.9% | [4] 13.2% | [5] -0.55% | [6] -1.35%

CSCNC(=S)Nc1ccc(Cl)c(Cl)c1
inactive: [1] 59.2% | [2] 45% | [3] 35% | [4] 23.4% | [5] 53% | [6] 61.3%

C(CCN1CN(CCCCN2CCOCC2)CN(CCCCN2CCOCC2)C1)CN1CCOCC1
inactive: [1] 12.8% | [2] 4.75% | [3] 10.4% | [4] -5.5% | [5] -1.75% | [6] 29.6%

CCCCCCCCCC(=O)N/N=C/c1ccccc1O
inactive: [1] -4.3% | [2] 12.7% | [3] 19.2% | [4] -19.1% | [5] 19.9% | [6] 13.8%

N#CC(/C(CCCC(=O)Nc1cccc([N+](=O)[O-])c1)=N/NC(=O)c1cc2ccccc2cc1O)c1ccccc1 (stereo not given)
inactive: [1] 41.4% | [2] 41.4% | [3] -17.2% | [4] 9.4% | [5] 36.8% | [6] 38%

COc1ccc(C(=O)CCc2cccc(NC(=O)CCCl)c2)cc1
inactive: [1] -17.6% | [2] 6.2% | [3] 6.45% | [4] -9.1% | [5] -6.85% | [6] -11.8%

CCOC(=O)c1c[nH]c2c(=O)n(C)c(=O)[nH]c12
inactive: [1] 7.25% | [2] -7.75% | [3] 3.5% | [4] -28.8% | [5] 0.5% | [6] 24.1%

O=c1[nH]c2cccccc-2c1-c1nc2ccccc2[nH]1
inactive: [1] 40.6% | [2] 15.2% | [3] 33.6% | [4] 19.5% | [5] 16.7% | [6] 8.95%

CC1=CC(=O)c2ccc3c4ccccc4n(C)c3c2C1=O
inactive: [1] -16.7% | [2] -35.1% | [3] -13.9% | [4] 0.2% | [5] -2.9% | [6] -19.9%

Cc1c(C)c(C)c2cc3c(C)c(C)c(C)c(C)c3cc2c1C
inactive: [1] -4.55% | [2] -1.9% | [3] -8.5% | [4] -2.35% | [5] 6.45% | [6] -11.6%

Nc1nc(N)c2cc(S(=O)(=O)c3ccccc3)ccc2n1
inactive: [1] 26.1% | [2] 8.7% | [3] -8.9% | [4] -4.55% | [5] -26.1% | [6] -40.5%

[N-]=[N+]=NCC1OCC(O)C(OCc2ccccc2)C1OCc1ccccc1 (stereo not given)
inactive: [1] -8.6% | [2] -10.4% | [3] -3.75% | [4] -11.8% | [5] -10.4% | [6] 3.3%

CCOC(=O)C12CCCC1(O)N(NC(=O)OC(C)(C)C)C(C)=C2C(=O)OC (stereo not given)
inactive: [1] -7.85% | [2] 15.1% | [3] -2.6% | [4] -43.2% | [5] 0.35% | [6] -7.5%

CCc1ccccc1NC(=O)C(=O)C1C(=O)N(c2ccccc2)N=C1N (stereo not given)
inactive: [1] -10.2% | [2] -31.4% | [3] -3% | [4] 21.4% | [5] -34.5% | [6] -22%

COc1cc([C@@H]2c3cc4c(cc3[C@H](O)[C@H]3COC(=O)[C@@H]23)OCO4)cc(OC)c1OC
inactive: [1] 2.55% | [2] 4.2% | [3] 1.2% | [4] 5.7% | [5] 7.15% | [6] 16.2%

CC1=C(C(=O)OCCc2ccc([N+](=O)[O-])cc2)C(c2cccc([N+](=O)[O-])c2)C(C(=O)OC(C)C)=C(C)N1 (stereo not given)
inactive: [1] 0.15% | [2] -6.95% | [3] 12.8% | [4] 0.45% | [5] 16.1% | [6] -30.9%

Cc1c(C(=O)CC2OC(=O)C(Cl)=C2Cl)c2ccccc2n1C(=O)Nc1ccc(Cl)cc1 (stereo not given)
inactive: [1] 15.8% | [2] -6.75% | [3] 11.1% | [4] -32.4% | [5] 5.05% | [6] 5.3%

CSc1nc(N)c(N)c(N)n1
inactive: [1] 0.1% | [2] 2.9% | [3] -2.75% | [4] -21.8% | [5] 11.8% | [6] 14.4%

CC(=O)OCC1OC(n2nnc(CCl)c2CCl)C(OC(C)=O)C(OC(C)=O)C1OC(C)=O (stereo not given)
inactive: [1] 38.5% | [2] 8.7% | [3] 0.5% | [4] -3.15% | [5] -0.25% | [6] 8.45%

O=C(c1ccc(Cl)cc1)C1C(c2ccccc2)C1[N+](=O)[O-] (stereo not given)
inactive: [1] 11.2% | [2] -11.2% | [3] -3.2% | [4] -28.9% | [5] 16.4% | [6] 31%
